Data as given in the supplement of paper PMC6555819.

Columns and labels:
Assay in all cases: PBM binding z-score (relative to random genomic background probes); higher = stronger binding; sequences stand for … in GC…GCGATTGACAGCGTAGAATGAAGG
[1] = system: RARb homodimer (NR concentration 270 nM)
Outline: (§1)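 The probes on custom Agilent 4×180K protein-binding microarrays were double-stranded, with 34-nt variable regions bearing direct-repeat seeds, single-nucleotide variants, half-site ablations and random human genomic background sequences. Incubation lasted 1 h with ligand-free nuclear receptor dimers in PBS pH 7.4, 2% milk, 0.02% Triton X-100, 1 mM DTT, 0.2 mg/mL BSA and 0.4 mg/ml salmon testes DNA. Antibodies against each partner (one per run) detected bound dimers, and fluorescence scans were regression-normalized. Binding z-scores take the random background probes as reference.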

[2] = system: RARg:RXRa (NR concentration 270 nM, RXRa partner concentration 90 nM)
Outline: as §1

[3] = system: RARg homodimer (NR concentration 270 nM)
Outline: as §1

[4] = system: RXRa DBDmut IVT, anti-RXR (DBD mutation: RXRa K156A/R161A, NR concentration 90 nM)
Outline: as §1

[5] = system: RXRa homodimer (NR concentration 180 nM)
Outline: as §1

[6] = system: THRa:RXRa (NR concentration 90 nM, RXRa partner concentration 90 nM)
Outline: as §1

[7] = system: THRa homodimer (NR concentration 90 nM)
Outline: as §1

[8] = system: VDR homodimer (NR concentration 270 nM)
Outline: as §1

| Sequence | PBM binding z-score [1] | PBM binding z-score [2] | PBM binding z-score [3] | PBM binding z-score [4] | PBM binding z-score [5] | PBM binding z-score [6] | PBM binding z-score [7] | PBM binding z-score [8] |
| --- | --- | --- | --- | --- | --- | --- | --- | --- |
| TAGCCTAGGTCATGGGCCACTATACCACGCGAAC | 3.27 | 4.38 | 4.64 | 0.641 | 3.72 | 3.14 | 1.57 | 0.754 |
| ATAGGTAGGTTACATCCGGGTCATTCAGGCTATG | 2.84 | 3.6 | 2.45 | 0.326 | 2.96 | 3.77 | 2.45 | 3.59 |
| TCTGCTAGGTCAACGATGGTCAGCTTATCTGCTA | 3.56 | 4.14 | 4.75 | 1.26 | 2.49 | 3.22 | 0.783 | -0.342 |
| CGTCCAAGGTCAGAGAGGCCAGTGAATGCCGAGT | 4.08 | 4.46 | 5.6 | 2.66 | 3.4 | 3.28 | 1.86 | 2.3 |
| TCTAGTAGGCCAGAGGGTCACTCAAGAGGTACGG | 2.95 | 2.83 | 2.16 | 0.571 | 2.75 | 1.74 | 0.0135 | 0.631 |
| GCAGACAGGTGAAACGCAGGTAGCTCAGGGTGGC | -0.0117 | 0.108 | -0.0233 | -0.578 | 0.367 | 0.401 | -0.86 | -0.785 |
| CTTCCAAGGTGAACAAGGTCGTTGATTACTATTC | 2.18 | 1.8 | 1.62 | 1.57 | 1.69 | 3.41 | 2.03 | 2.34 |
| CGTCCAAGGTCAAGGTCTGTGAAAGAGACTCGAA | 3.88 | 6.09 | 6.55 | 3.21 | 5.2 | 3.83 | 2.46 | 1.78 |
| CGAACTAGGTCATTGACAGGGCAGTGAATAGTAA | 2.93 | 5.12 | 4.41 | 2.54 | 2.89 | 2.64 | 0.623 | 1.08 |
| CCGACTGGGGCAAAGGTTACAATACTCAGTACGA | 2.22 | 3.61 | 2.01 | 0.382 | 4.11 | 1.8 | -0.161 | 0.239 |
| CATACAGGGTCAGCTATGCCAGAGTAGGGACGGC | 2.98 | 4.2 | 4.27 | 1.55 | 4.14 | 2.75 | 0.818 | 1.06 |
| CCAACTGGGCCATCAGGTCATTGATATCAACGTT | 2.79 | 2 | 2.2 | 0.763 | 1.46 | 3.19 | 3.32 | 2.04 |
| GCATGTAGATCAAGGTTAAGAAAGACTAAGCTAA | -0.0945 | 0.235 | 0.318 | 0.0216 | 0.645 | 1.26 | -0.345 | -0.573 |
| TCATATAGGTAAACAGGTGAAATTCCGTAAGTTA | 0.605 | 0.589 | 0.48 | 1.58 | 1.07 | 0.752 | 0.651 | 0.614 |
| GCTAGCAGGCCATTTAGGTCACTCAATGACGGGC | 2.27 | 1.47 | 1.75 | 0.101 | 1 | 2.79 | 1.71 | 0.244 |
| CCTACTGAGCCACGAAAGGTCATTGATTCAGTGA | 4.59 | 4.56 | 4.22 | 1.03 | 5.47 | 3.41 | 1.23 | 2.9 |
| GCGACTAGGGCAAAGCAGGTTACCATAAGGTTGG | 0.924 | 0.573 | 1.01 | -0.427 | 0.44 | 2.98 | 0.052 | -0.405 |
| ACTAGCAGGCCAAGTTTGGGTCACTCGAACAAAG | 2.15 | 2.31 | 1.59 | -0.0795 | 0.694 | 2.42 | 0.889 | 0.0508 |
| CCTTCTAGGTCAATGGTCAGCTAAAGCAGCTCGC | 2.97 | 3.53 | 4.58 | 1.88 | 2.35 | 2.71 | 1.37 | 0.249 |
| TCGAGTAGGTCAGTCGGGGCATTCAGCCAACATA | 2.3 | 2.49 | 3.17 | 0.903 | 1.32 | 2.4 | -0.201 | 1.42 |
| CCTATTAGTTGAACATAAGGGCAACCGAAGCTCG | 1.97 | 1.48 | 1.14 | 0.521 | 0.64 | 2.06 | 1.04 | 0.571 |
| GCTACTAGGTCAACTGATGGTCAGCTAAAGCTCG | 3.31 | 5.27 | 5.19 | 1.63 | 3.06 | 2.9 | 0.994 | 0.21 |
| TCTGCTAGGTCAATTGGTCAGCTAACGAGCTGCC | 2.93 | 3.91 | 4.34 | 1.21 | 2.09 | 2.3 | -0.00918 | -0.473 |
| TCTTGTAGATCAATAGATGTTAAGAAAGTGCGCT | -0.256 | 0.00708 | 0.206 | 0.767 | 0.395 | -0.118 | -0.769 | -0.147 |
| AGTCAAAGTTCACTGGGTAACGTAAGATTCAGCT | 3.82 | 5.43 | 5.94 | 4.4 | 4.47 | 1.92 | -0.189 | 4.09 |
| AAGACAGGGTCATCGTAGGCCAGAGTACGCACAG | 3.6 | 5.67 | 5.54 | 3.14 | 6.69 | 4.37 | 1.12 | 3.34 |
| CCTAGTTGGTCAGGAGGTGACACACCGGATATGA | 1.48 | 1.12 | 1.22 | -0.691 | 0.768 | 1.18 | 0.64 | 0.232 |
| TGAATGAGGTTAAAGATCAGGGATCGTGGCGTCG | 0.409 | 2.25 | 1.11 | 0.89 | 3.63 | 2.33 | 0.0472 | -0.0606 |
| TCTTGTAGATCAACAGTAGGTTAAGAAAGATCGA | -0.123 | 0.314 | 0.0764 | 0.88 | 0.463 | 0.12 | -0.482 | -0.281 |
